This is an account of results in PubChem BioAssay (NCI).

Compounds without any hit were thinned out: in the full panel of roughly 83,000, 20% have a hit.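 Compound tested at a single concentration for 48 hours in 96-well plates; a percent growth value below 10 was scored as active.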 A number with no mark means an inactive call. Activity calls are given as the source filed them.

Some test systems named below: NCI-H23 lung; NCI-H226 lung; NCI-H322M lung; HOP-62 NSCLC; NCI-H460 lung; NCI-H522 lung; A549/ATCC NSCLC; 786-0 renal; COLO 205 colon; DU-145 prostate; K-562 leukemia; MALME-3M melanoma; MDA-MB-231 breast; RXF 393 renal; SF-268 CNS; SF-295 CNS; SF-539 CNS; UACC-257 melanoma; M14 melanoma; HCT-15 colon.
Assay in all cases: NCI-60 one-dose screen, 48 h (100 = growth as untreated, 0 = no growth, -100 = all killed)
Holding throughout (details): 10 µM unless noted

For the compound `c1coc([C@@H]2C[C@@H]3Cc4ccc5ccccc5c4N2O3)c1`, the growth is 94.3% in the experiment with NCI-H23 lung; 107% in the experiment with NCI-H226 lung; 106% in the experiment with NCI-H322M lung; 88.6% with HOP-62 NSCLC; 117% with NCI-H460 lung; 86.8% with NCI-H522 lung. The growth is 94.9% in the experiment with A549/ATCC NSCLC; 103% in the experiment on 786-0 renal; 130% with COLO 205 colon; 120% in the experiment with DU-145 prostate; 102% in the experiment on K-562 leukemia; 97.7% in the experiment on MALME-3M melanoma. Also, the growth in the experiment with MDA-MB-231 breast was 108%; with RXF 393 renal, 94.2%; with SF-268 CNS, 111%; in the experiment on SF-295 CNS, 101%; in the experiment with SF-539 CNS, 99.6%; in the experiment with UACC-257 melanoma, 99.2%. The growth was 108% in the experiment on M14 melanoma and 99.5% with HCT-15 colon.

Regarding `CC12CCC3C(CCC4CC(=O)/C(=C\O)CC43C)C1CCC(=O)O2` (stereo not given), the growth in the experiment on NCI-H23 lung is 98.8%; in the experiment on NCI-H226 lung it was 113%; with NCI-H322M lung it was 108%; with HOP-62 NSCLC, 90.9%; in the experiment on NCI-H460 lung, 115%; in the experiment on NCI-H522 lung, 108%. Also, the growth in the experiment with A549/ATCC NSCLC is 106%; in the experiment with 786-0 renal, 92.5%; with COLO 205 colon, 150%; in the experiment with DU-145 prostate, 115%; in the experiment with K-562 leukemia, 104%; in the experiment on MALME-3M melanoma it was 124%. Also, the growth in the experiment with MDA-MB-231 breast is 111%; in the experiment on RXF 393 renal, 141%; in the experiment with SF-268 CNS it was 108%; with SF-295 CNS, 109%; in the experiment on SF-539 CNS, 111%; with UACC-257 melanoma, 115%. In addition, the growth with M14 melanoma is 95.2%; with HCT-15 colon, 121%.

On to `O=C(Nc1ccc(C2=NCCCN2)cc1)Nc1ccc(C2=NCCCN2)cc1`, for which the growth in the experiment with NCI-H23 lung was 67.4%; in the experiment with NCI-H226 lung, 75%; with NCI-H322M lung it was 94.5%; in the experiment on HOP-62 NSCLC it was 101%; in the experiment with NCI-H460 lung, 88.8%; in the experiment with NCI-H522 lung, 80.1%. Further, the growth with A549/ATCC NSCLC was 99.9%; in the experiment with 786-0 renal, 84.3%; in the experiment with COLO 205 colon it was 128%; in the experiment with DU-145 prostate, 103%; in the experiment with K-562 leukemia, 76.1%; in the experiment with MALME-3M melanoma, 104%. In addition, the growth with MDA-MB-231 breast is 112%; in the experiment with RXF 393 renal it was 106%; in the experiment on SF-268 CNS, 96.8%; with SF-295 CNS it was 92.2%; in the experiment on SF-539 CNS, 80.1%; with UACC-257 melanoma, 96.1%. Also, the values for the growth in the experiment with M14 melanoma and in the experiment on HCT-15 colon were 92.7% and 106%, respectively.

For the compound `Cc1c(NCc2nnc3n(Cc4ccccc4)c(=O)c4c5c(sc4n23)CCCC5)c(=O)n(-c2ccccc2)n1C`, the growth in the experiment with NCI-H23 lung was 92.4%; with NCI-H226 lung it was 94.8%; in the experiment with NCI-H322M lung it was 92.2%; in the experiment on HOP-62 NSCLC, 105%; with NCI-H460 lung, 98.9%; with NCI-H522 lung, 71.3%. In addition, the growth with A549/ATCC NSCLC was 66.7%; in the experiment with 786-0 renal, 72.3%; in the experiment with COLO 205 colon, 101%; with DU-145 prostate it was 75.6%; in the experiment on K-562 leukemia, 53.5%; with MALME-3M melanoma, 113%. For the same compound, the growth in the experiment on MDA-MB-231 breast was 96.5%; in the experiment on RXF 393 renal, 84.5%; in the experiment with SF-268 CNS, 74.1%; in the experiment on SF-295 CNS, 67.2%; in the experiment with SF-539 CNS it was 103%; with UACC-257 melanoma it was 80.9%. Moreover, the results for the growth in the experiment with M14 melanoma and with HCT-15 colon were 83.2% and 94.6%, respectively.

For the compound `CCC[C@H](N[C@@H](C)C(=O)N1[C@H](C(=O)O)C[C@@H]2CCCC[C@@H]21)C(=O)OCC`, the growth was 94.2% with NCI-H23 lung; 105% with NCI-H226 lung; 103% in the experiment with NCI-H322M lung; 123% in the experiment with HOP-62 NSCLC; 116% with NCI-H460 lung; 102% with NCI-H522 lung. Further, the growth is 91.4% in the experiment with A549/ATCC NSCLC; 103% in the experiment with 786-0 renal; 111% in the experiment on COLO 205 colon; 111% in the experiment with DU-145 prostate; 116% in the experiment with K-562 leukemia; 94.2% in the experiment with MALME-3M melanoma. In addition, the growth was 90.4% in the experiment on MDA-MB-231 breast; 114% in the experiment on RXF 393 renal; 105% with SF-268 CNS; 111% with SF-295 CNS; 91.4% in the experiment with SF-539 CNS; 97.9% in the experiment on UACC-257 melanoma. Also, the growth with M14 melanoma was 113%; in the experiment with HCT-15 colon, 99.3%.

Turning to `CC1=NN(c2ccccc2Cl)C(=O)/C1=C\c1cn(S(=O)(=O)c2ccc(C)cc2)c2ccccc12`, the growth in the experiment on NCI-H23 lung was 83.9%; in the experiment with NCI-H226 lung, 79.9%; in the experiment with NCI-H322M lung, 105%; in the experiment on HOP-62 NSCLC, 62.3%; with NCI-H460 lung, 119%; in the experiment on NCI-H522 lung, 107%. Besides, the growth in the experiment with A549/ATCC NSCLC was 109%; in the experiment with 786-0 renal it was 94.9%; in the experiment with COLO 205 colon it was 142%; in the experiment on DU-145 prostate it was 114%; in the experiment on K-562 leukemia, 138%; in the experiment on MALME-3M melanoma it was 114%. For the same compound, the growth is 85.4% in the experiment on MDA-MB-231 breast; 137% in the experiment with RXF 393 renal; 104% in the experiment with SF-268 CNS; 114% in the experiment with SF-295 CNS; 114% in the experiment on SF-539 CNS; 115% with UACC-257 melanoma. Also, the growth with M14 melanoma is 82.1%; with HCT-15 colon, 105%.

Turning to `O=C(Nc1ncc([N+](=O)[O-])s1)c1cccc([N+](=O)[O-])c1`, the growth in the experiment with NCI-H23 lung was 9.05% (active); with NCI-H226 lung, 29.3%; in the experiment with NCI-H322M lung it was 35.9%; with HOP-62 NSCLC, 25.3%; in the experiment with NCI-H460 lung it was 43.4%; in the experiment on NCI-H522 lung, 8.27% (active). The growth in the experiment with A549/ATCC NSCLC was 81.8%; in the experiment with 786-0 renal it was 18%; in the experiment on COLO 205 colon, 77%; with DU-145 prostate it was 84.6%; in the experiment on K-562 leukemia, 23.3%; with MALME-3M melanoma, 40.3%. Further, the growth in the experiment on MDA-MB-231 breast was 62.3%; with RXF 393 renal, 25.1%; in the experiment on SF-268 CNS, 64.2%; with SF-295 CNS, 23.3%; in the experiment on SF-539 CNS it was 28.4%; in the experiment on UACC-257 melanoma, 58.6%. The growth in the experiment with M14 melanoma was 44%; with HCT-15 colon it was 47.8%.
